According to PubChem BioAssay (NCATS):
Inconclusive results are not listed. A call without a number means that no potency is given here. Unmarked numbers belong to inactive results. Activity calls are given as the source filed them. Calls follow the shape of the dose curve; as a rule, active = well fitted curve in the direction sought with a large enough effect; inconclusive = small, poorly fitted or top-dose-only effect, or another doubt; inactive = no such curve, though single readings can be large; an effect the other way counts as inactive or inconclusive.

Columns and labels:
[1] = tested on: Zika virus NS2B-NS3 protease (unlinked complex); experiment: Primary screen GU Rhodamine qHTS for Zika virus inhibitors: Unlinked NS2B-NS3 protease assay (AID 1347159); also: nearly all actives have a fitted effect of over 60% in size
How it was run: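 Noncovalent NS2B hydrophilic domain/NS3 protease complex (25 nM final) in 10 mM Tris-HCl pH 8.0, 0.01% Tween 20, preincubated 15 min with compounds (up to 114 microM), then 1.5 microM Rhodamine110 substrate. Fluorescence change over 15 min fitted to 4-parameter Hill.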

[2] = tested on: Zika virus NS2B-NS3 protease (linked construct); experiment: Primary screen NINDS Rhodamine qHTS for Zika virus inhibitors (AID 1347160); also: nearly all actives have a fitted effect of over 55% in size
How it was run: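 Purified NS2B-NS3 protease with the NS2B hydrophilic domain joined by a flexible linker (25 nM) in 10 mM Tris-HCl pH 8.0, 0.01% Tween 20, preincubated 15 min at RT with compound; Rhodamine110 peptide substrate 1.5 µM; fluorescence change over 15 min; 4-parameter Hill fit.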

[3] = molecular target: Lysine-specific demethylase 5B (Homo sapiens) (UniProt Q9UGL1); experiment: Optimization screen for KDM5B Histone Demethylases FDH coupled qHTS against the LOPAC library (AID 1347166)
Lysine-specific demethylase 5B (Homo sapiens), sequence (Q9UGL1 whole entry, looked up): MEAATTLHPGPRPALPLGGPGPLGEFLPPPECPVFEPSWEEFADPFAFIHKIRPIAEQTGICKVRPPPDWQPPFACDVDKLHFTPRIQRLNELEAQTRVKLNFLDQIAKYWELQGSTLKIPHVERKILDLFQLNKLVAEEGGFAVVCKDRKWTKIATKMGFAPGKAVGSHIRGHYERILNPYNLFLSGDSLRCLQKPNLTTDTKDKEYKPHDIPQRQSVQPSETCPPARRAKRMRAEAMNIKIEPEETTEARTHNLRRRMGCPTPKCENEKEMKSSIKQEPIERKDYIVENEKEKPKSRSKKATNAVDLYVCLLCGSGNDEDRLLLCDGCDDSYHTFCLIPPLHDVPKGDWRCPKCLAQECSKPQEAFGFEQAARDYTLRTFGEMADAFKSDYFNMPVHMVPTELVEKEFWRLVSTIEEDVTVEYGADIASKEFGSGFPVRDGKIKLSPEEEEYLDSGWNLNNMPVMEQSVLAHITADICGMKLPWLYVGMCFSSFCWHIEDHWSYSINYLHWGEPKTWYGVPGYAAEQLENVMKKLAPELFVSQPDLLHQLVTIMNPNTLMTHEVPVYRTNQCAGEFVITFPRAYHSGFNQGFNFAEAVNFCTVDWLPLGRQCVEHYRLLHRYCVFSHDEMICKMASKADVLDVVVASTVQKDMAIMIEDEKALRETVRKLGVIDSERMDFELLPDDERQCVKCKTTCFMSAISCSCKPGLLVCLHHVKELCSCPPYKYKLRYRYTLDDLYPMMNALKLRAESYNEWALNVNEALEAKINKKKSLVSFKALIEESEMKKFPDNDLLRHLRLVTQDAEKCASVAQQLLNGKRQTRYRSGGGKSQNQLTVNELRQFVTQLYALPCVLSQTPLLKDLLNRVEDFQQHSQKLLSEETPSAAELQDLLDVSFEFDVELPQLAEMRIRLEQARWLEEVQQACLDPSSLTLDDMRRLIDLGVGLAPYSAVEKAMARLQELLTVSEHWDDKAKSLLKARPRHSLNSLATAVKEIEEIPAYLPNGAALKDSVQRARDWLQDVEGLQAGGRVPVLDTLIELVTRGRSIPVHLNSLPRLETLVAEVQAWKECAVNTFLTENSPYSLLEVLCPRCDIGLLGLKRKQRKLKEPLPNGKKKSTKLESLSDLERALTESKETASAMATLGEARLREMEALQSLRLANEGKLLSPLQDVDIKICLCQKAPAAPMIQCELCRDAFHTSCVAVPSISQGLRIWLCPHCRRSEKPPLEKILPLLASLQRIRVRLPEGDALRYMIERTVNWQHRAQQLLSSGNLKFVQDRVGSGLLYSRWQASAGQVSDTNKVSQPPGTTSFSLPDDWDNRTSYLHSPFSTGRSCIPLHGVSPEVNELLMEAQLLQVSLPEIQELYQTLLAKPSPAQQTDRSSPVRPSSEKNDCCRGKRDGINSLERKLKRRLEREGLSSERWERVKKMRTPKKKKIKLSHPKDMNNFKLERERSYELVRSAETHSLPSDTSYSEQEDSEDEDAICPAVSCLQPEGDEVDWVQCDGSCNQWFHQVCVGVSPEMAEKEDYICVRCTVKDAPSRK
How it was run: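 KDM5BDeltaAP (200nM final) preincubated 10 min with compound, then 12.5uM H3K4Me3, 25uM a-ketoglutarate, ascorbate, Fe(II), NAD+ and FDH added; 50mM HEPES pH 7.5, 0.01% Tween-20. NADH fluorescence (340/450 nm) change over 30 min, room temperature.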

N#C[C@@H](O[C@@H]1O[C@H](CO[C@@H]2O[C@H](CO)[C@@H](O)[C@H](O)[C@H]2O)[C@@H](O)[C@H](O)[C@H]1O)c1ccccc1
Potency [1]: inactive | Potency [2]: inactive

CN[C@H]1[C@H](O)[C@H](O[C@@H]2[C@@H](O)[C@H](O[C@H]3O[C@H]([C@H](C)O)[C@@H](O)[C@H](O)[C@H]3N)[C@@H](N)C[C@H]2N)OC[C@@]1(C)O
Potency [1]: inactive | Potency [2]: inactive

Oc1ccc2c3c1O[C@H]1[C@H](N(CCCl)CCCl)CC[C@@]4(O)[C@@H](C2)N(CC2CC2)CC[C@]314
activity change, negative = inhibition [1]: -3.74% [at 19.1 µM] | outcome [2]: inactive [at 10.7 µM]

C=C(C)[C@H]1O[C@H]2CC[C@@]3(C)[C@@](O)(CC[C@H]4[C@@H]5OC(C)(C)[C@H]6C[C@@H]7C(=C)Cc8c(Cl)cc9[nH]c(c5c9c8[C@@]76O)[C@@]43C)[C@]23O[C@@H]3[C@H]1O
Potency [1]: inactive | Potency [2]: inactive

CN1CCCC1CCOC(c1cc2nccc(C(=O)O)c2[nH]1)c1ccccc1Cl (stereo not given)
Potency [1]: inactive | Potency [2]: inactive

CCc1c(C(=O)C(N)=O)c2c(OCC(=O)OC)cccc2n1Cc1ccccc1
Potency [1]: inactive | Potency [2]: inactive

CN1C(=O)c2ccccc2NC(=O)[C@]12O[C@@H]2c1ccccc1
Potency [1]: inactive | Potency [2]: inactive

Clc1ccc(OCC2=NCCN2)cc1Cl
Potency [1]: inactive | Potency [2]: inactive

C[C@]12CC[C@@H](O)C[C@H]1CC[C@@H]1[C@@H]2CC[C@]2(C)C(=O)CC[C@@H]12
Potency [1]: inactive | Potency [2]: inactive

COC1CC(OC2CCC3(C=O)C(CCC4C3CCC3(C)C(C5=CC(=O)OC5)CCC43O)C2)OC(C)C1OC1OC(CO)C(O)C(O)C1O (stereo not given)
Potency [1]: inactive | Potency [2]: inactive

COC1=CC(=O)O[C@@H](CCc2ccccc2)C1
Potency [1]: inactive | Potency [2]: inactive

OCCCCC#Cc1cncc(OC[C@@H]2CCN2)c1
Potency [1]: inactive | Potency [2]: inactive

CCCN1CCO[C@H]2c3cc(O)ccc3OC[C@@H]21
Potency [1]: inactive | Potency [2]: inactive

C[C@@H]1C(=O)O[C@H]2[C@H](O)[C@@]34[C@@H]5OC(=O)[C@@]3(O[C@@H]3OC(=O)[C@@H](O)[C@@]34[C@H](C(C)(C)C)[C@H]5O)[C@@]12O
Potency [1]: inactive | Potency [2]: inactive

CC(C)C1(OO)C=C2C(=O)CC3C(C)(C(=O)O)CCCC3(C)C2CC1 (stereo not given)
Potency [1]: inactive | Potency [2]: inactive

Cc1cc(C(=O)CN2CCCC2)c(C)n1-c1ccc(F)cc1
Potency [1]: inactive | Potency [2]: inactive

CN1[C@@H]2CC[C@H]1CC(OC(=O)C1C=Nc3ccccc31)C2 (stereo not given in full)
Potency [1]: inactive | Potency [2]: inactive

COC(=O)[C@@]12C(=O)C(C)C(=O)[C@]1(C)C(C)=C[C@H]1[C@]3(C=O)CC[C@H](OC(C)=O)C(C)(C)[C@H]3CC[C@@]12C (stereo not given in full)
Potency [1]: inactive | Potency [2]: inactive

COc1cc(CCNCc2ccccc2O)c(OC)cc1C#N
Potency [1]: inactive | Potency [2]: inactive

OC1(c2ccc(Cl)cc2)c2ccccc2C2=NCCN21 (stereo not given)
Potency [1]: inactive | Potency [2]: inactive

CN1[C@H]2C[C@H](OC(=O)[C@H](CO)c3ccccc3)C[C@@H]1[C@@H](O)C2
Potency [1]: inactive | Potency [2]: inactive

CN(C)CCc1c[nH]c2ccc(CN3CCN(C)S3(=O)=O)cc12
Potency [1]: inactive | Potency [2]: inactive

COC1CC(O[C@H]2CC[C@@]3(C)C(=CCC4C3C(O)[C@@H](O)[C@]3(C)[C@@H](C(C)=O)CC[C@]43O)C2)OC(C)C1OC1CC(OC)C(OC2OC(C)C(O)C(O)C2O)C(C)O1 (stereo not given in full)
Potency [1]: inactive | Potency [2]: inactive

CC(N)Cc1c[nH]c2ccccc12 (stereo not given)
Potency [1]: inactive | Potency [2]: inactive

C[C@H]1O[C@@H](O[C@H]2C[C@@H](O)[C@]3(CO)C4C(CC[C@]3(O)C2)[C@@]2(O)CC[C@H](C3=CC(=O)OC3)[C@@]2(C)C[C@H]4O)[C@@H](O)[C@@H](O)[C@H]1O (stereo not given in full)
Potency [1]: inactive | Potency [2]: inactive

COC(=O)N1CCN(C(=O)Cc2ccc(Cl)c(Cl)c2)[C@@H](CN2CCCC2)C1
Potency [1]: inactive | Potency [2]: inactive

Nc1ccc(CCN2CCN(c3cccc(C(F)(F)F)c3)CC2)cc1
Potency [3]: inactive

CC12NC(Cc3ccccc31)c1ccccc12 (stereo not given)
Potency [3]: inactive

C[C@H](N)Cc1cccc(C(F)(F)F)c1
Potency [3]: inactive

CCS(=O)(=O)Nc1cccc(C(=C2CCCCC2)c2cnc[nH]2)c1
Potency [3]: inactive

Cc1cn(C[C@H](N)C(=O)O)c(=O)n(Cc2cc(-c3ccccc3)sc2C(=O)O)c1=O
Potency [1]: inactive | Potency [2]: inactive

CCOC(=O)c1ncn2c1[C@@H]1CCCN1C(=O)c1cc(OC)ccc1-2
Potency [3]: inactive

CC(=O)O[C@H]1C[C@@H](OC(C)=O)C(C)(C)C2C[C@@H](O)[C@]3(C)C(CC[C@@]4(C)[C@H](C5=CC(=O)OC5O)C[C@H]5O[C@]543)[C@]21C (stereo not given in full)
Potency [2]: inactive
